Compound activity: PubChem BioAssay, National Center for Advancing Translational Sciences (NCATS)
p53ts 32C tox = p53ts cell cytotoxicity, permissive temperature; H1299-p53A138V at 32C, ATP luminescence viability, 24 h; Potency, µM (doses to about 46.1 µM), for inactives: at the top dose activity change, negative = cytotoxicity, actives largely listed as cytotoxic; 130,000 tested, 0.93% active;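 note: 0% = DMSO and -100% = full killing by reference compound; nearly all actives have a fitted effect of over 55% in size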
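Cells: H1299 p53ts (A138V), 600/well, pre-incubated 16–30 h at 37C. Cpd up to 46 uM, 24 h, 32C. Readout: ATPlite luminescence, 20 min RT. Normalization: DMSO vs tamoxifen 100 uM. AC50 by Hill equation.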
Peg3 imprint = induces erasure of genomic imprints in mouse ES cells | 110,000 tested, 0.02% active | mouse ES Peg3-LacZ reporter, beta-gal luminescence, 40 h | Potency, µM (doses to about 60.7 µM), without a hit: at the highest dose activity change, positive = activation, usual class: activators | AID 1948
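Imprint erasure is scored as LacZ activity from the silenced maternal Peg3 allele in feeder-free female ES cells cultured 40 h with LIF. Luminescence is normalized to in-plate negative controls and fitted to the Hill equation.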
IkB signaling = IkB pathway inhibition in ABC-DLBCL cells | ABC-DLBCL IkBa-CBG/CBR dual luciferase ratio, 4 h; response scale: scaled: untreated 0%, proteasome inhibitor 100% | 110,000 tested, 0.04% active | AID 445 | Potency, µM (doses to about 57.1 µM), without a hit: top-dose IkBa stabilization activation; active = well fitted curve in the direction sought with a large enough effect in the signal ratio, not every such curve was filed as active; inconclusive = small, poorly fitted or top-dose-only effect, or a change in a side signal; the % refers to the signal ratio;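 note: the direction sought is a rising ratio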
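Luminescence ratio of IκBα-fused green versus native red beetle luciferase in OCI-Ly3 cells, 4 h post-doxycycline with compound; red signal alone, scaled from basal (0%) to zero light (-100%), flagged nonspecific or cytotoxic effects.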
p53ts 39C tox = cytotoxicity in p53ts cells at nonpermissive temperature; H1299-p53A138V viability at 39C, ATP luminescence, 24 h; Potency, µM (highest dose often 46.1 µM), inactives show top-dose activity change, negative = cell killing, most hits filed as cytotoxic; 130,000 tested, 1.5% active; AID 902; note: % is set by controls: 0 for no effect and ±100 for the full control effect; nearly all actives have a fitted effect of over 55% in size
Starred values were filed as active, the others as inactive; [ ] = remark or other dose. The list is not random: actives were taken first. Their share in the collection is about 1.7%. Unless noted, calls come from the whole dose curve; as a rule, active = well fitted curve in the direction sought with a large enough effect; inconclusive = small, poorly fitted or top-dose-only effect, or another doubt; inactive = no such curve, though single readings can be large; an effect the other way counts as inactive or inconclusive. Potency is the fitted concentration of half-maximal effect.

Screening CCOc1ccc(-c2[nH]ncc2Oc2cccc(OC)c2)c(O)c1 returned p53ts 32C tox -23%, Peg3 imprint -22%, IkB signaling 6% and p53ts 39C tox 16µM*.
`CC12C(=O)OC(=O)C1(C)C1CCC2O1` (centres undefined) gave p53ts 32C tox 145%, Peg3 imprint -33% and p53ts 39C tox 59%.
`CC(=O)c1ccc(S(=O)(=O)Nc2cccc(-c3ccc(N4CCCCCC4)nn3)c2)cc1` gave p53ts 32C tox inconclusive, Peg3 imprint -12%[10.9 µM], IkB signaling -4% and p53ts 39C tox 6.3µM*.
COc1ccc(-c2oc3ccc(C)cc3c(=O)c2O)cc1OC was read as p53ts 32C tox -11%, Peg3 imprint 1%, IkB signaling -2%[11.4 µM] and p53ts 39C tox -5%.
`CC(C)[C@H]1C(=O)C(C(N)=O)=C(O)[C@]2(O)C(=O)C3=C(O)c4c(O)ccc(N(C)C)c4C[C@H]3C[C@@H]12` gave p53ts 32C tox -11%, IkB signaling 0% and p53ts 39C tox 8%.
Cc1ccc2sc(-c3ccc(N)cc3)nc2c1 was read as p53ts 32C tox 2.5µM*, Peg3 imprint -49%[10.9 µM], IkB signaling 21% and p53ts 39C tox 3.2µM*.
Cc1cc(C)cc(NC(=O)Cn2cc(C(=O)C3CCCCC3)c3ccccc32)c1 was read as p53ts 32C tox inconclusive, Peg3 imprint 1%[10.9 µM], IkB signaling 13% and p53ts 39C tox 10µM*.
N#Cc1cccc(NC(=O)c2cc3c(s2)-c2ccc(Cl)cc2SC3)c1 was read as p53ts 32C tox inconclusive, Peg3 imprint -10%[10.9 µM], IkB signaling -2% and p53ts 39C tox 10µM*.
CCc1ccccc1N1CC(c2nc3ccccc3n2CCCOc2ccc(Cl)cc2)CC1=O (centres undefined) was read as p53ts 32C tox inconclusive, Peg3 imprint -13%[10.9 µM], IkB signaling inconclusive and p53ts 39C tox 20µM*.
O=C(Cc1ccc(Cl)cc1)Nc1ccc2oc(-c3ccc(F)cc3)nc2c1 was read as p53ts 32C tox -12%, Peg3 imprint -11%[10.9 µM], IkB signaling 11% and p53ts 39C tox -5%.
For Cc1cc(NC(=O)CCS(=O)(=O)c2nc(-c3ccccc3)cc(C(F)(F)F)n2)no1 the results were p53ts 32C tox inconclusive, Peg3 imprint -29%, IkB signaling inconclusive and p53ts 39C tox inconclusive.
For Cc1ccc(S(=O)(=O)CC(=O)Nc2nc3c(C)cccc3s2)cc1 the results were p53ts 32C tox -5%, Peg3 imprint -7%[10.9 µM], IkB signaling inconclusive and p53ts 39C tox -4%.
COC(=O)CCC(=O)Oc1ccc(OC(=O)CCC(=O)OC)cc1 was read as p53ts 32C tox -8%, Peg3 imprint 5µM*, IkB signaling 0% and p53ts 39C tox 2%.
`O=C(Nc1ccc2nc(-c3cccs3)[nH]c2c1)c1ccco1` gave p53ts 32C tox inconclusive, Peg3 imprint -24%, IkB signaling 2% and p53ts 39C tox 13µM*.
CSc1ncnc2c1ncn2C1OC(CO)C(O)C1O (centres undefined) was read as p53ts 32C tox inconclusive, Peg3 imprint inconclusive and p53ts 39C tox 10µM*.
For Cc1nn(C(C)C(=O)N2CCCCC2)c(=O)c2c1sc1ccccc12 (centres undefined) the results were p53ts 32C tox 5% and p53ts 39C tox 2%.
For c1ccc2c(c1)CCN(c1nc3cc4c(cc3s1)OCCO4)C2 the results were p53ts 32C tox 1.6µM*, Peg3 imprint -81%, IkB signaling inconclusive and p53ts 39C tox 2µM*.
For Cc1ccccc1CNc1ncnc2c1ncn2[C@@H]1O[C@@H](CO)[C@H](O)[C@@H]1O the results were p53ts 32C tox -12%, IkB signaling inconclusive and p53ts 39C tox -13%.
For CC(C)c1ccc2c(c1)CC[C@H]1[C@@](C)(CN)CCC[C@@]21C the results were p53ts 32C tox 5%[9.22 µM], Peg3 imprint -6%[10.9 µM], IkB signaling 1%[11.4 µM] and p53ts 39C tox 8%[9.22 µM].
For CCC1SC(=NC(=O)c2ccc(Cl)c(Cl)c2)NC1=O (centres undefined) the results were p53ts 32C tox 7.9µM*, Peg3 imprint -71%, IkB signaling inconclusive and p53ts 39C tox 7.9µM*.
O=C(O)c1cc(-c2ccc3cc4c(cc3c2)OCO4)nc2ccccc12 was read as p53ts 32C tox 1.6µM*, Peg3 imprint -50%[10.9 µM], IkB signaling 0%[11.4 µM] and p53ts 39C tox 1.3µM*.
Screening Cc1ccccc1Nc1c(-c2ccc(N3CCOCC3)cc2)nc2ccccn12 returned p53ts 32C tox 1µM*, Peg3 imprint -10%[10.9 µM], IkB signaling inconclusive and p53ts 39C tox 1µM*.
Screening Cc1ccc(C(=O)CC2(O)C(=O)N(CCc3ccccc3)c3ccc(Br)cc32)o1 (centres undefined) returned p53ts 32C tox 4%, Peg3 imprint -8%, IkB signaling inconclusive and p53ts 39C tox 4%.
`CN(Cc1ccccc1)C(=O)CSc1c2c(nc3ccc(Cl)cc13)CCCC2` gave p53ts 32C tox 22µM*, Peg3 imprint 3%[10.9 µM], IkB signaling inconclusive and p53ts 39C tox inconclusive.
`Cc1ccc2cc3cc(C(=O)N4CC(C)CC(C)C4)oc3nc2c1` (centres undefined) gave p53ts 32C tox -2%, Peg3 imprint -19%, IkB signaling inconclusive and p53ts 39C tox -18%.
For COc1ccc(-c2nc(-c3ccc(NC(=O)c4ccc(Br)o4)cc3)no2)cc1OC the results were p53ts 32C tox inconclusive, Peg3 imprint -50%, IkB signaling 1% and p53ts 39C tox 13µM*.
`Cc1nnc(NC(=O)c2sc3ccccc3c2Cl)s1` gave p53ts 32C tox 1.3µM*, Peg3 imprint -52%, IkB signaling inconclusive and p53ts 39C tox 0.63µM*.
C/C=C/OC(=O)NC(c1ccccc1)[C@@]1(C(=O)OC)CCCC1=O (some centres undefined) was read as p53ts 32C tox 3%[9.22 µM] and p53ts 39C tox 7%[9.22 µM].
For CCOc1ccc2nc(N3CCCC(C(=O)NCCCOC)C3)sc2c1 (centres undefined) the results were p53ts 32C tox inconclusive, Peg3 imprint 14%[10.9 µM], IkB signaling -1% and p53ts 39C tox 10µM*.
For COc1cccc(Cn2c(=O)c(-c3ccc(Cl)cc3)nc3cnc(N4CCNCC4)nc32)c1 the results were p53ts 32C tox 13µM*, Peg3 imprint -44%, IkB signaling -6%[11.4 µM] and p53ts 39C tox inconclusive.
`CC(=O)c1ccc(NC(=O)c2sc(-n3nc(C)c(Cc4ccc5c(c4)OCO5)c3C)nc2C)cc1` gave p53ts 32C tox -2%, Peg3 imprint 3%[10.9 µM], IkB signaling -1% and p53ts 39C tox -10%.
For Cc1cc(N2CCN(C)CC2)nc2ccc(NC(=O)Nc3ccccc3)cc12 the results were p53ts 32C tox inconclusive, Peg3 imprint -5%[10.9 µM], IkB signaling 0% and p53ts 39C tox inconclusive.
Screening CCc1ccc(NC(=O)CSc2ccc(-c3sc(-c4ccccc4)nc3C)nn2)cc1 returned p53ts 32C tox 0%, Peg3 imprint -10%[10.9 µM], IkB signaling inconclusive and p53ts 39C tox -18%.
Screening Cc1ccccc1OCC(=O)Nc1ccc2nc(SCc3ccccc3)sc2c1 returned p53ts 32C tox -7%, Peg3 imprint inconclusive, IkB signaling 0% and p53ts 39C tox 2%.
For Cc1ccc(C(=O)Nc2nc3ccc(S(C)(=O)=O)cc3s2)s1 the results were p53ts 32C tox 10µM*, Peg3 imprint -71%, IkB signaling -2% and p53ts 39C tox 13µM*.
